Measured values as given in PubChem BioAssay (NCATS).
Where “and” joins values, the source holds several entries; their conditions need not be identical. Equal entries are not always repeated. Inconclusive results are not listed. Values without a mark were called inactive. Calls of active or inactive are those of the source. The call rests on the fitted dose curve; in most records, active means well fitted cell-killing curve with a large enough effect; inconclusive means small, poorly fitted or top-dose-only effect; inactive means flat fitted curve, though single readings scatter.

assay: Cellular viability qHTS for adrenocortical cancer (ACC) cell line SW-13 (AID 1963989); details: SW-13 ACC cells viability, CellTiter-Glo, 48 h; activity (max response): hits give low values; further: nearly all actives have a fitted effect of over 65% in size;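 on activity (max response): cells grown in serum-free medium with ITS supplement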
In short: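 Luminescent ATP read-out (CellTiter-Glo, 20 min at room temperature) measured metabolically competent SW-13 cells after 48 h compound treatment. Final concentrations spanned up to 46 uM; bortezomib served as positive control.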
On the % scale 0 is the no-effect control and ±100 the full control effect; potency means the concentration at half of the fitted maximal effect.

SMILES	Potency	activity (max response)
COc1cc2c(Oc3ccc4[nH]c(C)cc4c3F)ccnc2cc1OCC1(N)CC1	11.2 µM (active)	–
CCCCOC(=O)CC(CC(=O)OCCCC)(OC(C)=O)C(=O)OCCCC	–	12.7%
COc1cc(C(=O)NC(N)=Nc2ccc(C)c(NC(=O)c3ccc(-c4ccccc4)cc3)c2)cc(OC)c1OC	11.2 µM (active)	–
CCS(=O)(=O)Nc1ccc(Oc2ccc(F)cc2F)c(-c2cn(C)c(=O)c3[nH]ccc23)c1	2 µM (active)	–
CC1c2cccc(O)c2C(O)=C2C(=O)C3(O)C(O)=C(C(N)=O)C(=O)C(N(C)C)C3C(O)C21 (stereo not given)	–	8.67%
O=C(CCN1CCN(CCO)CC1)N1c2ccccc2Sc2ccc(C(F)(F)F)cc21	–	-5.01%
Cc1ccccc1OCC(O)CO (stereo not given)	–	-4.04%
Fc1cccc(-n2cnc3c(NCc4nc5c(F)c(F)ccc5[nH]4)nc(N4CCOCC4)nc32)c1	0.112 µM (active)	–
COc1cc(C=O)ccc1O	–	3.08%
O=[N+]([O-])c1ccc(-c2nc(-c3ccc(F)cc3)c(-c3ccncc3)[nH]2)cc1	–	-1.63%
O=C(OCC1(COC(=O)c2cccnc2)CCCC(COC(=O)c2cccnc2)(COC(=O)c2cccnc2)C1O)c1cccnc1	–	7.27%
CCS(=O)(=O)N1CCN(c2ccc(Nc3ncc(C(N)=O)c(NC4CC4)n3)cc2)CC1	22.4 µM (active)	–
Nc1c2ccccc2nc2ccccc12	7.31 µM (active)	–
COc1ccc(CNc2nc(N(CCO)CCO)nc3c2ncn3C(C)C)cc1	8.91 µM (active)	–
CCOC(=O)c1cc(=O)c2c(OCC(COc3cccc4oc(C(=O)OCC)cc(=O)c34)OC(=O)[C@@H](N)CCCCN)cccc2o1	–	4.59%
O=C(O)C[C@H](O)C[C@H](O)/C=C/c1c(C2CC2)nc2ccccc2c1-c1ccc(F)cc1	3.16 µM (active)	–
COc1cccc2c1C(=O)c1c(O)c3c(c(O)c1C2=O)C[C@@](O)(/C(CO)=N/NC(=O)CCCCCN1C(=O)C=CC1=O)C[C@@H]3O[C@H]1C[C@H](N)[C@H](O)[C@H](C)O1	3.55 µM (active)	–
COC(C)(C)CCn1nc(Nc2c(C)cccc2C)c2cnc(Nc3ccc(OCCN4CCCC4)c(F)c3)nc21	2.82 µM (active)	–
CCS(=O)(=O)N1CCC([C@@H](C)n2c(C)c(C(=O)NCc3c(OC)cc(C)[nH]c3=O)c3ccccc32)CC1	–	8.68%
C=CC(=O)Nc1cccc(Nc2nc(Nc3ccc(Oc4ccnc(C(=O)NC)c4)cc3)ncc2F)c1	17.8 µM (active)	–

SMILES	Potency	activity (max response)
COc1cc(C(=O)NC2CCCNC2)cc(OC)c1OC (stereo not given)	–	8.49%
CCCCOc1cc(C(=O)OCCN(CC)CC)ccc1N	–	-10.3%
O=C(O)C(S)C(S)C(=O)O (stereo not given)	–	13.2%
CC[C@@](C)(Nc1ccnc(-c2c[nH]c3ncccc23)n1)C(=O)NCC(F)(F)F	–	0.931%
CC1(C)S[C@H]2[C@H](NC(=O)[C@@H](N)c3ccc(O)cc3)C(=O)N2[C@H]1C(=O)O	–	7.49%
CN1CCN(C(c2ccccc2)c2ccccc2)CC1	–	-4.21%
CCN(CC)CCOC(=O)C1(c2ccccc2)CCCC1	–	8.5%
O=C1CC(c2c[nH]c3ccc(F)cc23)C(=O)N1 (stereo not given)	–	-18.5%
N#Cc1ccc(COC[C@H]2O[C@@H](n3c(NCc4ccc(Cl)c(Cl)c4)nc4c(N)ncnc43)[C@H](O)[C@@H]2O)cc1	25.1 µM (active)	–
COc1cccc(OCCCN)c1-c1cc(Nc2cnc(C#N)cn2)n[nH]1	–	-3.44%
C/C(=N/NC(=O)c1ccncc1)C(=O)O	–	7.83%
CC(=O)N1CCC[C@H]1C(=O)N[C@@H](Cc1cnc[nH]1)C(=O)N[C@@H](CO)C(=O)N[C@@H](CS)C(=O)N[C@@H](CC(N)=O)C(N)=O	–	-17.6%
N#Cc1cc2cc(CN3CCC(Nc4ncnc5sc(CC(F)(F)F)cc45)CC3)c(O)cc2n1Cc1cn[nH]c1	14.1 µM (active)	–
COc1ccc(S(=O)(=O)N2CCc3cccc(-c4ccncc4)c32)cc1	0.316 µM (active)	–
CCCCN1C[C@H](O)[C@@H](O)[C@H](O)[C@H]1CO	–	-2.93%
COc1cccc2c1C(=O)c1c(O)c3c(c(O)c1C2=O)C[C@@](O)(C(=O)CO)C[C@@H]3O[C@H]1C[C@H](N)[C@H](O)[C@H](C)O1	2.31 µM (active) and 891 nM (active)	–
Cc1c(-c2ccccc2)oc2c(C(=O)OCCN3CCCCC3)cccc2c1=O	–	-7.2%
CCN1C(=O)N2Cc3cc(OC)cc(OC)c3[C@@H](C)C=C2C12CCN(Cc1cc(C)cc(C)c1)CC2	28.2 µM (active)	–
CN1CCC[C@@H]1c1cccnc1	–	-8.92%
COC(=O)[C@@H](N)Cc1ccc(O)c(O)c1	–	-15%
